Test results: PubChem BioAssay
Activity calls are given as the source filed them.

Columns and labels:
Albumin (Bos taurus) = Albumin (Bos taurus) (UniProt P02769); assay: compounds binding labelled BSA control protein – biochemical, small-molecule microarray, Alexa647 label, 635/667 nm fluorescence, artefact control for SMM control protein annotation, profiling panel (AID 1118); settings: BSA-A647 binding, fluorescence 635 nm, higher = more signal;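 note: score merges 667 nm emission intensity and signal-to-noise per printed compound spot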
[1] = probe aXIP binding to arrayed compounds – biochemical, NeuroSMM set, 635/667 nm fluorescence, primary screen (AID 1119); settings: small-molecule microarray, higher = more signal, called active from +8 up or from −8 down;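 note: probe is the protein aXip251-270 applied at 1 µg/mL to compound-printed slides; binding of probe to printed compounds measured as 667 nm fluorescence plus signal to noise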
[2] = probe aNOTCH3 binding on compound microarray – biochemical, small-molecule microarray, 635/667 nm fluorescence, primary screen (AID 1120); settings: higher = more signal;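 note: probe is a biotin-tagged antibody raised against NOTCH3 rather than NOTCH3 protein; score merges spot fluorescence near 667 nm with spot signal to noise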
[3] = probe aNOTCH2 binding on compound microarray – biochemical, small-molecule microarray, 635/667 nm fluorescence, primary screen (AID 1121); settings: higher = more signal;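 note: score merges feature fluorescence read at 667 nm with its signal to noise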
[4] = target: Carbonic anhydrase 2 (Homo sapiens) (UniProt P00918); assay: compounds binding carbonic anhydrase 2 – biochemical, small-molecule microarray, Alexa647-labelled CAII, profiling panel (AID 1122); settings: CAII-A647 binding fluorescence, higher = more signal
[5] = COS7 lysate on small-molecule microarray, probe aHis, 635 nm (AID 1123); settings: COS7 cell lysate, fluorescence, higher = more signal;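 note: z-score combines 667nm fluorescence intensity with signal-to-noise per printed compound spot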
[6] = probe aLAP1 signal on lysate-treated microarray – cell lysate, small-molecule microarray, COS7 lysate, primary screen (AID 1124); settings: probe aLAP1, fluorescence, higher = more signal;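 note: lysate comes from COS7 cells expressing LAP1 and is applied at 0.3 µg/mL; score merges spot fluorescence near 667 nm with signal-to-noise over triplicate slides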
Sam68 (KHDRBS1) = assay: compounds binding KHDRBS1 protein – biochemical, small-molecule microarray, 635 nm fluorescence, primary screen (AID 1125); settings: higher = more signal;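 note: score merges 667 nm channel intensity with signal to noise over triplicate slides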
[7] = system: Chordin-like protein 2 (CHRDL2); assay: compounds binding chordin-like 2 – biochemical, small-molecule microarray, 635 nm fluorescence, primary screen (AID 1126); settings: fluorescence 635 nm, higher = more signal;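 note: printed compound slides probed with Chrdl2 protein at 4 µg/mL for 1 h at 4 C; score merges 667 nm emission intensity with signal to noise over three replicate slides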
[8] = target: Concanavalin-A (Canavalia ensiformis) (UniProt P02866); assay: compounds binding concanavalin A lectin – biochemical, small-molecule microarray, Alexa647 label, 635 nm, artefact control for SMM control protein annotation, primary screen (AID 1127); settings: ConA-A647 binding fluorescence, higher = more signal;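 note: z combines 667 nm emission intensity with signal-to-noise across three replicate slides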
[9] = compounds binding Alexa647 anti-His antibody – biochemical, small-molecule microarray, 635 nm fluorescence, artefact control for SMM control protein annotation, primary screen (AID 1128); settings: higher = more signal;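 note: score merges feature fluorescence with signal-to-noise for each printed compound spot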
[10] = system: Human papillomavirus type 1a E7 protein (residues 1-88); assay: HPV1a E7 small-molecule binders, primary screen, biochemical, small-molecule microarray, residues 1-88, 635 nm (AID 1129); settings: small-molecule microarray binding, fluorescence 635 nm; higher = more signal
[11] = target: Focal adhesion kinase 1 (Homo sapiens) (UniProt Q05397); assay: PTK2 protein binding on printed compound slides – biochemical, small-molecule microarray, 635/667 nm fluorescence, BSA, DTT, primary screen (AID 1130); settings: 635 nm fluorescence, higher = more signal;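 note: composite of spot emission at 667 nm and signal to noise over triplicate slides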
[12] = system: Fibrinogen (Alexa647-labelled); assay: Alexa647-fibrinogen binding to printed small molecules – biochemical, small-molecule microarray, 635/667 nm fluorescence, artefact control for SMM control-protein annotation, profiling panel (AID 1131); settings: fibrinogen-A647 binding fluorescence, higher = more signal;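 note: z-score merges 667 nm fluorescence with per-spot signal-to-noise over triplicate slides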
[13] = target: Follistatin (Homo sapiens) (UniProt P19883); assay: FST protein binding to printed compounds – biochemical, small-molecule microarray, 635/667 nm fluorescence, primary screen (AID 1132); settings: 635 nm fluorescence, higher = more signal
[14] = target: Fibroblast growth factor 2 (Homo sapiens) (UniProt P09038); assay: basic fibroblast growth factor binding to printed compounds – biochemical, small-molecule microarray, 635/667 nm fluorescence, primary screen (AID 1133); settings: FGF2, fluorescence 635/667, higher = more signal
[15] = JC-1 mitochondrial potential readout, lung cancer cells – cell-based, A549, JC-1 fluorescence, basal, 24 h, 100 nL, profiling panel (AID 1138); settings: higher = more signal;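 note: A549 lung adenocarcinoma cells under basal conditions with no added stimulus; test concentration not given here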
Lefty1 = Lefty1 protein binding to printed compounds – biochemical, small-molecule microarray, 635/667 nm fluorescence, primary screen (AID 1139); settings: fluorescence 635/667, higher = more signal
[16] = system: wheat germ agglutinin (Triticum aestivum), Alexa647-labelled; assay: Alexa647-WGA lectin binding to printed small molecules – biochemical, small-molecule microarray, 635/667 nm fluorescence, artefact control for SMM control-protein annotation, profiling panel (AID 1140); settings: WGA-A647 binding, 635 nm fluorescence, higher = more signal;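 note: score merges 667 nm feature emission with signal to noise over triplicate slides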
[17] = target: Luciferin 4-monooxygenase (Photinus pyralis) (UniProt P08659); assay: inhibition of purified Photinus pyralis luciferase – biochemical, luminescence, purified enzyme, 2006 set, primary screen (AID 1141); settings: purified firefly luciferase, SteadyGlo luminescence, 30 min; higher = more signal, called active from +8 up or from −8 down;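 note: cell-free assay with purified firefly luciferase at 100 ng per well in PBS; test concentration not given here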
Chain of Luciferin 4-monooxygenase (Photinus pyralis) (P08659 whole entry, looked up): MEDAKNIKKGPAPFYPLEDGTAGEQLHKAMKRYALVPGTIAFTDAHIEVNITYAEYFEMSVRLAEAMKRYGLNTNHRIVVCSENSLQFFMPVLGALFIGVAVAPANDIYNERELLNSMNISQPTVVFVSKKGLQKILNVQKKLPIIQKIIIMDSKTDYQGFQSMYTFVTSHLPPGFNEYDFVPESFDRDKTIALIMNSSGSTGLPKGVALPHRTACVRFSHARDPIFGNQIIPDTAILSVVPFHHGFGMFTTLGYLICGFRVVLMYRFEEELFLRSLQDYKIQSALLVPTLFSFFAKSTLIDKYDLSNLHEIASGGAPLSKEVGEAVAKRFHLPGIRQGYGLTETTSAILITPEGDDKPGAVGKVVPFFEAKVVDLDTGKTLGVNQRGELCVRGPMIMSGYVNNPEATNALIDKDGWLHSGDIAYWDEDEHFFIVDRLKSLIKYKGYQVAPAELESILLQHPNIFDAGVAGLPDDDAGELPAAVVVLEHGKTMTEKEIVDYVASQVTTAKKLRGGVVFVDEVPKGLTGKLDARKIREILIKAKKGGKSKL

Chain of Follistatin (Homo sapiens) (P19883 whole entry, looked up): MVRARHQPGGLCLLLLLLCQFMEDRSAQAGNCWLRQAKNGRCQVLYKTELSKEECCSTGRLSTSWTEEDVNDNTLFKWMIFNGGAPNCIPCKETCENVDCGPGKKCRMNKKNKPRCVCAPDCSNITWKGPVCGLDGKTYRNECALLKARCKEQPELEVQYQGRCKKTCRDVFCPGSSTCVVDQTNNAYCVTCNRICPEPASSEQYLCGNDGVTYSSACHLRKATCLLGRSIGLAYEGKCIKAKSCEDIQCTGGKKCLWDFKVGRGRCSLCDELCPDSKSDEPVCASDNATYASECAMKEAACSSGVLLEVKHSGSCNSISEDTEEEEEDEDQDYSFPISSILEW
Chain of Concanavalin-A (Canavalia ensiformis) (P02866 whole entry, looked up): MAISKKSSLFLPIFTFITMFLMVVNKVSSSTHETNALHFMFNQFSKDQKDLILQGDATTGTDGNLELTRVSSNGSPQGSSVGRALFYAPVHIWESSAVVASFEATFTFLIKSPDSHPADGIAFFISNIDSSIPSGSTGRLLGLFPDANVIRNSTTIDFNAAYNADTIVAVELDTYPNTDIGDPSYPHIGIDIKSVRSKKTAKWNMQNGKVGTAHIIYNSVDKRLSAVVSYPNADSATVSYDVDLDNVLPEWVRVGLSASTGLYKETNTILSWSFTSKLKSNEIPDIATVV
Chain of Focal adhesion kinase 1 (Homo sapiens) (Q05397 whole entry, looked up): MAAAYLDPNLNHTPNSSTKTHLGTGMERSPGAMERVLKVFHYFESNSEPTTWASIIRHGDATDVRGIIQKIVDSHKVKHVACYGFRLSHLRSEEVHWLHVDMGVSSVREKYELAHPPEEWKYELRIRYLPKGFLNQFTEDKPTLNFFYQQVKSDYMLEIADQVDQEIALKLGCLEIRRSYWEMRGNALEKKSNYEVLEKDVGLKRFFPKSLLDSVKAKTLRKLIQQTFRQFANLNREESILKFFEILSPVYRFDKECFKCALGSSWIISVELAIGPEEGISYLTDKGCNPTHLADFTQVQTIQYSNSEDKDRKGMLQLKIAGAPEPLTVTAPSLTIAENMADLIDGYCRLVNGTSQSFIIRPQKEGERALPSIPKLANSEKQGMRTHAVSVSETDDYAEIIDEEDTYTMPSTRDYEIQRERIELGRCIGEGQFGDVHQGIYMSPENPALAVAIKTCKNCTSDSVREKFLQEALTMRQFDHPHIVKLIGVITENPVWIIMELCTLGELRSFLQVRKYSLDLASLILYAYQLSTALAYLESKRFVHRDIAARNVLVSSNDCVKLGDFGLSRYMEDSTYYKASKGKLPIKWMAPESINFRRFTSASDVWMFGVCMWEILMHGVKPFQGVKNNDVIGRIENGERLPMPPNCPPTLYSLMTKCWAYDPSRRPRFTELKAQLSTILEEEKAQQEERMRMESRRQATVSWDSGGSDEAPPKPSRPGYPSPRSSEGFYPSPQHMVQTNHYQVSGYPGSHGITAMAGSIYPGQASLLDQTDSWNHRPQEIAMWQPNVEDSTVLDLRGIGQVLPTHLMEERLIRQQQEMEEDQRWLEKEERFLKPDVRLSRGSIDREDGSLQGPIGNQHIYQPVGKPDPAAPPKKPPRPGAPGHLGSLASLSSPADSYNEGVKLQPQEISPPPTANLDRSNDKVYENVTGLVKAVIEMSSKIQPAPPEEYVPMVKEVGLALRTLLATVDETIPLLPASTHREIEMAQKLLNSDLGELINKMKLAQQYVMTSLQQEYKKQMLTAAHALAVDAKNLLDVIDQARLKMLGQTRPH
Chain of Fibroblast growth factor 2 (Homo sapiens) (P09038 whole entry, looked up): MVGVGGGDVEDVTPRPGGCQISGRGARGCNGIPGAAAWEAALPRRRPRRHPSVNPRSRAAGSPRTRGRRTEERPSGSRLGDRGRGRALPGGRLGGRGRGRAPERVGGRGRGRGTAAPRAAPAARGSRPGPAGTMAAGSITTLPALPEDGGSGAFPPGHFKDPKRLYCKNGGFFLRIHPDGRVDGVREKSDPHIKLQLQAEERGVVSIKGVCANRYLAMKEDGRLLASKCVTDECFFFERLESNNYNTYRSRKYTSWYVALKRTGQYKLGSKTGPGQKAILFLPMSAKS
Chain of Albumin (Bos taurus) (P02769 whole entry, looked up): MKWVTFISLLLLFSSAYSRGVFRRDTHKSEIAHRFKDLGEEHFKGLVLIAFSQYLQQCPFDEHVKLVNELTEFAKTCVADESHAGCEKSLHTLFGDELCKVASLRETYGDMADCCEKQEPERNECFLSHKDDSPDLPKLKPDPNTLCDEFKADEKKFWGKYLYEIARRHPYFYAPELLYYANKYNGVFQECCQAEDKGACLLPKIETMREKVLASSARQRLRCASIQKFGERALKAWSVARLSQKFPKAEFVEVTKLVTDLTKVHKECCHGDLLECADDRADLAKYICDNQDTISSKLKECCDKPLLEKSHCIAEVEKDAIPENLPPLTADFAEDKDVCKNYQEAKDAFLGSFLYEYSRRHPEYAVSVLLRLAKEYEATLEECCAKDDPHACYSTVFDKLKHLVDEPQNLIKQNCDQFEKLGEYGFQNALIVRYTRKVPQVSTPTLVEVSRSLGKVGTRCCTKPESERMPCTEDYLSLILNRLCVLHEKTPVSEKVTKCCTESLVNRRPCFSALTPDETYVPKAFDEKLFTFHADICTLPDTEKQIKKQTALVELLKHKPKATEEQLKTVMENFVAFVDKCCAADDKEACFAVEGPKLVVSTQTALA

| Structure (SMILES) | composite z-score (Albumin (Bos taurus)) | composite Z-score [1] | composite z-score [2] | composite z-score [3] | composite z-score [4] | composite z-score [5] | composite z-score [6] | composite z-score (Sam68 (KHDRBS1)) | composite z-score [7] | composite z-score [8] | composite z-score [9] | composite z-score [10] | composite z-score [11] | composite z-score [12] | composite z-score [13] | composite z-score [14] | z-score [15] | composite z-score (Lefty1) | composite z-score [16] | z-score [17] |
| --- | --- | --- | --- | --- | --- | --- | --- | --- | --- | --- | --- | --- | --- | --- | --- | --- | --- | --- | --- | --- |
| [N-]=[N+]=NCc1ccccc1[C@@H]1OC(c2ccc(OCCCO)cc2)=N[C@]1(Cc1ccccc1N=[N+]=[N-])C(N)=O | 0.825 | 0.0773 (inactive) | 0.473 | 0.299 | 0.715 | 2.8 | 0.202 | 1.3 | -0.124 | 1.12 | 1.81 | 1.26 | 0.73 | 1.01 | 1.28 | 0.853 | 0.737 | -0.173 | 1.31 | -3.4 (inactive) |
| O=c1cccc(-c2ccc3ccccc3c2)o1 | -1.67 | 0.19 (inactive) | -0.0766 | -0.115 | -0.263 | -0.332 | -0.341 | -0.591 | 0.387 | -0.544 | -0.829 | -0.788 | -0.179 | -0.656 | 0.305 | -0.276 | 1.14 | -0.123 | -0.276 | -2.88 (inactive) |
| CCN(CC)c1ccc(N2CC=CC34O[C@@H]5C=CCCOC(=O)C5[C@H]3C(=O)N(CCCO)[C@@H]4C2=O)cc1 (stereo not given in full) | -0.87 | -0.0662 (inactive) | -0.0387 | -0.102 | -0.177 | -0.291 | -0.332 | -0.876 | -0.218 | -2.31 | -1.26 | -1.14 | 0.585 | -1.33 | -0.0464 | -0.175 | 0.185 | 0.108 | -1.19 | -0.546 (inactive) |
| C=CCOC(=O)[C@@H]1[C@H]2C(=O)O[C@H](c3ccccc3)[C@H](c3ccccc3)N2[C@H](c2ccc(OCCOC(=O)[C@H]3C[C@H]4C(=O)N[C@@H](CC(C)C)C(=O)N4[C@H]3c3cccc(OCCO)c3)cc2)[C@@]12C(=O)Nc1ccc(I)cc12 | -0.413 | -0.367 (inactive) | 0.19 | -0.0424 | 0.35 | 1.48 | 0.334 | 1.29 | 1.04 | 1.14 | 2.26 | 1.19 | 0.844 | 0.587 | 1.38 | 1.63 | -0.736 | 1.5 | 0.34 | -0.201 (inactive) |
| C=CCN1C(=O)[C@@]2(O[C@@H](CCO)[C@H]([Si](C)(C)c3ccc(OC)cc3)[C@H]2C)c2cc(N3C(=O)COc4ccccc43)ccc21 | 0.277 | 0.69 (inactive) | -0.141 | -0.14 | 0.277 | 1.4 | 0.0661 | 1.29 | -0.317 | 0.973 | 1.52 | 1.02 | 0.346 | 0.578 | 0.25 | 0.27 | -0.839 | 0.0865 | 0.577 | -0.401 (inactive) |
| CN(C)CCCCCCNC(=O)[C@@H]1C[C@@H]2C(=O)N[C@@H](Cc3ccccc3)C(=O)N2[C@@H]1c1cccc(OCCO)c1 | -0.0152 | 0.816 (inactive) | 0.0715 | -0.0793 | 0.784 | 2.51 | 0.142 | 1.31 | 0.711 | 1.11 | 2.13 | 1.05 | 1.81 | 0.105 | 0.699 | 0.886 | -0.37 | 0.729 | 0.346 | -0.0196 (inactive) |
| C=CC[C@@]1(C(=O)NCc2ccccc2)N=C(c2ccc(OCCCO)cc2)O[C@@H]1c1ccccc1CN=[N+]=[N-] | 0.889 | 1.01 (inactive) | 0.525 | 0.117 | 0.721 | 2.95 | 0.88 | 1.26 | -0.58 | 1.03 | 1.8 | 1.22 | 1.06 | 0.995 | 1.29 | -0.204 | 0.903 | -0.0518 | 0.888 | -0.876 (inactive) |
| CCCC[C@@H]1C[C@H]1[C@@H](NC(=O)c1ccccc1)c1ccc(-c2ccccc2)cc1 | 0.891 | -0.0708 (inactive) | -0.0647 | -0.128 | 0.498 | 1.17 | -0.146 | 0.893 | -0.995 | 0.147 | 0.676 | 0.818 | -0.0867 | 0.46 | 0.203 | -0.368 | -0.232 | -0.26 | 0.348 | 0.0434 (inactive) |
| C=C(C(=O)CC[C@@H](OC(=O)c1cccnc1)c1ccc(CO)o1)C(C)C | 0.0207 | 0.278 (inactive) | 0.101 | -0.0698 | 0.614 | 0.583 | 0.697 | 1.24 | 0.584 | 0.383 | -0.403 | 0.799 | 0.113 | 0.82 | 1.26 | 1.1 | 0.288 | 1.56 | 0.187 | -1.96 (inactive) |
| Cc1ccc(S(=O)(=O)N2CC(C(=O)O)=CCC2c2ccccc2)cc1 (stereo not given) | 0.465 | 0.0578 (inactive) | -0.287 | -0.106 | 0.881 | 1.21 | 0.671 | 0.503 | -1.74 | 0.0782 | -0.67 | -0.2 | 0.223 | -0.275 | -1.22 | -1.14 | -1.33 | -0.946 | 0.0972 | 1.52 (inactive) |
| COC(=O)[C@@]1(Cc2ccc(OC)cc2)[C@H]2c3cc(C(=O)N4CCCC4)n(CCc4ccccn4)c3C[C@H]2CN1C(=O)c1ccccc1 | 0.348 | 0.868 (inactive) | 0.268 | 0.0746 | 0.862 | 3.52 | 0.425 | -0.724 | -0.236 | 0.949 | 0.0421 | 0.201 | 0.579 | 0.821 | -0.29 | -0.676 | -1.29 | -0.91 | 0.0844 | 2.15 (inactive) |
